From the supplement of paper PMC8728848
This excerpt belongs to a sample that is enriched for the strongest signals.

What was measured:
Experiment in all cases: glycan array binding signal (z-score within array); higher = stronger binding
Conditions in all cases: glycan notation: IUPAC condensed, linker removed
[1] = molecular target: GlcNAc(b1-3)Gal(b1-4)GlcNAc(b1-3)Gal(b1-4)GlcNAc(b1-2)[GlcNAc(b1-3)Gal(b1-4)GlcNAc(b1-3)Gal(b1-4)GlcNAc(b1-6)]Man(a1-6)[GlcNAc(b1-3)Gal(b1-4)GlcNAc(b1-3)Gal(b1-4)GlcNAc(b1-2)Man(a1-3)]Man(b1-4)GlcNAc(b1-4)[Fuc(a1-6)]GlcNAc
Method in brief: (§1)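 Glycan array data were curated from 3228 arrays in the Consortium for Functional Glycomics database and kept only where the protein sequence was available. Glycan names were converted to IUPAC-condensed notation, and columns mapping to the same glycan were averaged. The binding signal is a within-array Z-score, averaged across arrays of the same protein sequence at different concentrations or buffers and across linkers. Negative Z-scores can be read as non-binding.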

[2] = molecular target: GlcNAc(b1-3)Gal(b1-4)GlcNAc(b1-3)Gal(b1-4)GlcNAc(b1-3)Gal(b1-4)GlcNAc(b1-2)Man(a1-3)[GlcNAc(b1-3)Gal(b1-4)GlcNAc(b1-3)Gal(b1-4)GlcNAc(b1-3)Gal(b1-4)GlcNAc(b1-2)Man(a1-6)]Man(b1-4)GlcNAc(b1-4)GlcNAc
Method in brief: as §1

[3] = molecular target: GlcNAc(b1-3)Gal(b1-4)GlcNAc(b1-3)Gal(b1-4)GlcNAc(b1-3)Gal(b1-4)GlcNAc(b1-2)[GlcNAc(b1-3)Gal(b1-4)GlcNAc(b1-3)Gal(b1-4)GlcNAc(b1-3)Gal(b1-4)GlcNAc(b1-6)]Man(a1-6)[GlcNAc(b1-3)Gal(b1-4)GlcNAc(b1-3)Gal(b1-4)GlcNAc(b1-3)Gal(b1-4)GlcNAc(b1-2)Man(a1-3)]Man(b1-4)GlcNAc(b1-4)[Fuc(a1-6)]GlcNAc
Method in brief: as §1

[4] = molecular target: GlcNAc(b1-3)Gal(b1-4)GlcNAc(b1-3)Gal(b1-4)GlcNAc(b1-3)Gal(b1-4)GlcNAc(b1-3)Gal(b1-4)GlcNAc(b1-2)[GlcNAc(b1-3)Gal(b1-4)GlcNAc(b1-3)Gal(b1-4)GlcNAc(b1-3)Gal(b1-4)GlcNAc(b1-3)Gal(b1-4)GlcNAc(b1-6)]Man(a1-6)[GlcNAc(b1-3)Gal(b1-4)GlcNAc(b1-3)Gal(b1-4)GlcNAc(b1-3)Gal(b1-4)GlcNAc(b1-3)Gal(b1-4)GlcNAc(b1-2)Man(a1-3)]Man(b1-4)GlcNAc(b1-4)[Fuc(a1-6)]GlcNAc
Method in brief: as §1

[5] = molecular target: GlcNAc(b1-3)Gal(b1-4)GlcNAc(b1-3)Gal(b1-4)GlcNAc(b1-3)GalNAc
Method in brief: as §1

[6] = molecular target: GlcNAc(b1-3)Gal(b1-4)GlcNAc(b1-6)[GlcNAc(b1-3)Gal(b1-3)]GalNAc
Method in brief: as §1

[7] = molecular target: GlcNAc(b1-4)GlcNAc(b1-4)GlcNAc(b1-4)GlcNAc(b1-4)GlcNAc
Method in brief: as §1

[8] = molecular target: GlcNAc6S(b1-3)Gal(b1-4)GlcNAc
Method in brief: as §1

[9] = molecular target: Man(a1-2)Man(a1-2)Man(a1-6)[Man(a1-3)]Man
Method in brief: as §1

[10] = molecular target: Man(b1-4)GlcNAc
Method in brief: as §1

[11] = molecular target: Neu5Ac(a2-3)Gal(b1-3)GalNAc(b1-4)[Neu5Ac(a2-3)]Gal(b1-4)Glc
Method in brief: as §1

[12] = molecular target: Neu5Ac(a2-3)Gal(b1-3)[GlcNAc(b1-6)]GalNAc
Method in brief: as §1

[13] = molecular target: Neu5Ac(a2-3)Gal(b1-3)[Neu5Ac(a2-6)]GalNAc
Method in brief: as §1

[14] = molecular target: Neu5Ac(a2-3)Gal(b1-3)]Neu5Ac(a2-3)Gal(b1-4)]GlcNAc
Method in brief: as §1

[15] = molecular target: Neu5Ac(a2-3)Gal(b1-4)GlcNAc(b1-2)Man
Method in brief: as §1

[16] = molecular target: Neu5Ac(a2-3)Gal(b1-4)GlcNAc(b1-2)Man(a1-3)[Neu5Ac(a2-3)Gal(b1-4)GlcNAc(b1-2)Man(a1-6)]Man(b1-4)GlcNAc(b1-4)[Fuc(a1-6)]GlcNAc
Method in brief: as §1

[17] = molecular target: Neu5Ac(a2-3)Gal(b1-4)GlcNAc(b1-2)Man(a1-3)[Neu5Ac(a2-6)Gal(b1-4)GlcNAc(b1-2)Man(a1-6)]Man(b1-4)GlcNAc(b1-4)GlcNAc
Method in brief: as §1

[18] = molecular target: Neu5Ac(a2-3)Gal(b1-4)GlcNAc(b1-2)[Neu5Ac(a2-3)Gal(b1-4)GlcNAc(b1-6)]Man(a1-6)[Neu5Ac(a2-3)Gal(b1-4)GlcNAc(b1-2)Man(a1-3)][GlcNAc(b1-4)]Man(b1-4)GlcNAc(b1-4)GlcNAc
Method in brief: as §1

[19] = molecular target: Neu5Ac(a2-3)Gal(b1-4)GlcNAc(b1-3)Gal(b1-4)[Fuc(a1-3)]GlcNAc
Method in brief: as §1

[20] = molecular target: Neu5Ac(a2-6)Gal
Method in brief: as §1

[21] = molecular target: Neu5Ac(a2-6)Gal(b1-4)GlcNAc(b1-2)Man(a1-3)[Gal(b1-4)GlcNAc(b1-2)Man(a1-6)]Man(b1-4)GlcNAc(b1-4)GlcNAc
Method in brief: as §1

[22] = molecular target: Neu5Ac(a2-6)Gal(b1-4)GlcNAc(b1-3)Gal(b1-4)[Fuc(a1-3)]GlcNAc(b1-3)Gal(b1-4)[Fuc(a1-3)]GlcNAc
Method in brief: as §1

[23] = molecular target: Neu5Ac(a2-6)Gal(b1-4)GlcNAc6S
Method in brief: as §1

[24] = molecular target: Neu5Ac(a2-8)Neu5Ac(a2-3)Gal(b1-3)GalNAc(b1-4)[Neu5Ac(a2-3)]Gal(b1-4)Glc
Method in brief: as §1

B1: Pwp4 (Candida glabrata) (protein)
chain: MGSSHHHHHHSSGLVPRGSHMASVGNPITVSNVCSFPKNWHRTAGFRALTARLGIGIQSDSYKELLNYPGTFQLTTQQSSTTKPNFQISGLVGNIYGLTIVPSYLLVELTGYFVPPVSGEYTFSLEGSDDAAIIFIANPSTFKCGHVEDWPTAYDNDVTVTESIHATRTIYMIEGVAYPIRIAYYNGLSLGKLQASFTDPEGVKRVDWNGYIWRYDSCDTCSYV
glycan array binding signal (z-score) [1]: 4.62
glycan array binding signal (z-score) [2]: 1.16
glycan array binding signal (z-score) [3]: 5.36
glycan array binding signal (z-score) [4]: 4.3
glycan array binding signal (z-score) [5]: -0.617
glycan array binding signal (z-score) [6]: -0.359
glycan array binding signal (z-score) [7]: -0.442
glycan array binding signal (z-score) [8]: -0.195
glycan array binding signal (z-score) [9]: -0.597
glycan array binding signal (z-score) [10]: -0.403
glycan array binding signal (z-score) [11]: -0.275
glycan array binding signal (z-score) [12]: 3.89
glycan array binding signal (z-score) [13]: -0.221
glycan array binding signal (z-score) [14]: -0.455
glycan array binding signal (z-score) [15]: -0.174
glycan array binding signal (z-score) [16]: 1.34
glycan array binding signal (z-score) [17]: 0.37
glycan array binding signal (z-score) [18]: 9.42
glycan array binding signal (z-score) [19]: -0.414
glycan array binding signal (z-score) [20]: 0.575
glycan array binding signal (z-score) [21]: 1.01
glycan array binding signal (z-score) [22]: -0.388
glycan array binding signal (z-score) [23]: -0.336
glycan array binding signal (z-score) [24]: -0.601
